51 compounds from PubChem BioAssay (Tox21) can be followed below.

Results filed as inconclusive are left out. A call without a number means that no potency is given here. Calls of active or inactive are those of the source. The call rests on the fitted dose curve; in most records, active means well fitted cell-killing curve with a large enough effect in the repeat runs; inconclusive means weak or mixed curves, or effect the other way; inactive means flat fitted curve, though single readings scatter.

A short description of test [1]: cAMP Responsive Elements (CRE) small molecule antagonists, cell-based qHTS assay: qHTS cell viability counter screen (AID 2060913). Further: nearly all actives have a fitted effect of over 40% in size. Further: potency means the concentration at half of the fitted maximal effect. The settings on record: CRE-bla HEK293T viability, CellTiter-Glo luminescence, 5 h; series mostly up to 92.4 µM. The method in brief: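 CRE-bla HEK293T cells were seeded in assay medium with 10% dialyzed FBS, incubated 18 hrs at 37 C, then exposed to compounds plus 0.25 uM final NKH477 for 3 hrs. Viability was read by CellTiter-Glo luminescence after 30 min, in the same wells.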

Test [2] can be described thus: cAMP Responsive Elements (CRE) small molecule agonists, cell-based qHTS assay: qHTS cell viability counter screen (AID 2060914). Further: nearly all actives have a fitted effect of over 50% in size. To be noted: CRE-bla HEK293T viability, CellTiter-Glo luminescence, 5 h; series mostly up to 92.4 µM. The method in brief:
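CRE-bla HEK293T cells in 10% dialyzed FBS medium were exposed to compounds for 3 h at 37C after 18 h plating. CellTiter-Glo was then added in the same wells, and luminescence was read after 30 min at room temperature.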
For orientation: Quantitative high-throughput screening tests each substance at several concentrations.

Turning to `CCN1CN(CC)CN(CC)C1`, the Potency entry in test [1] and in test [2] was “inactive” throughout.

As to `NC1[C@H]2CN(c3nc4c(cc3F)c(=O)c(C(=O)O)cn4-c3ccc(F)cc3F)C[C@@H]12` (some centres not stated), the Potency entry in test [1] and in test [2] was “inactive” each time.

For `CC(C)=CC(=O)C=C(C)C`, the Potency entry in test [1] and in test [2] was “inactive” in each case.

With `O=Cc1cccc([N+](=O)[O-])c1`, the Potency entry in test [1] and in test [2] was “inactive” each time.

Turning to `CCCCCCCCCC/C=C/C#N`, the Potency result in test [1] and in test [2] was “inactive” throughout.

Consider `Cc1nc(C)nc(N2C[C@@H](C)N(c3ccnc([C@@H](C)O)n3)[C@@H](C)C2)n1`, for which the Potency entry in test [1] and in test [2] was “inactive” in each case.

Regarding `COCCCOc1cc(C[C@@H](C[C@H](N)[C@@H](O)C[C@H](C(=O)NCC(C)(C)C(N)=O)C(C)C)C(C)C)ccc1OC`, the Potency entry in test [1] and in test [2] was “inactive” in each case.

Turning to `CCN1CCC[C@H]1CNC(=O)c1cc(S(N)(=O)=O)ccc1OC`, the Potency entry in test [1] and in test [2] was “inactive” in each case.

For the compound `Cc1cc(C(=C2C=CC(=Nc3ccc(S(=O)(=O)O)cc3S(=O)(=O)O)C=C2)c2ccc(Nc3ccc(S(=O)(=O)O)cc3)cc2)ccc1N`, the Potency result in test [1] and in test [2] was “inactive” throughout.

Regarding `CC(=O)c1cccnc1`, the Potency entry in test [1] and in test [2] was “inactive” each time.

With `CCCCCCC[N+](CC)(CC)CCCCc1ccc(Cl)cc1`, the Potency result in test [1] and in test [2] was “inactive” in each case.

As for `C[C@]12CCC(=O)C=C1CC[C@@H]1[C@@H]2C(=O)C[C@@]2(C)[C@H]1CC[C@]2(O)C(=O)CO`, the Potency result in test [1] and in test [2] was “inactive” in each case.

Take `Cc1ccccc1C(=O)Nc1ccc(C(=O)N2CCCC(N(C)C)c3ccccc32)cc1` (configuration not stated): the Potency entry in test [1] and in test [2] was “inactive” in each case.

Consider `C=CC(C)(O)CC/C=C(\C)CCC=C(C)C` (configuration not stated), for which the Potency entry in test [1] and in test [2] was “inactive” in each case.

With `O=[N+]([O-])c1ccc2ncccc2c1`, the Potency result in test [1] and in test [2] was “inactive” each time.

Regarding `Nc1cccc([N+](=O)[O-])c1`, the Potency entry in test [1] and in test [2] was “inactive” in each case.

In the case of `CC(CC(C#N)(c1ccccc1)C(C)C)N(C)C` (configuration not stated), the Potency result in test [1] and in test [2] was “inactive” throughout.

Regarding `CCNC(=O)NCCCOc1cccc(CN2CCCCC2)c1`, the Potency entry in test [1] and in test [2] was “inactive” throughout.

`CC(=O)OCC(=O)[C@@]1(O)CC[C@H]2[C@@H]3CCC4=CC(=O)CC[C@]4(C)[C@H]3C(=O)C[C@@]21C`: the Potency entry in test [1] and in test [2] was “inactive” in each case.

Regarding `CC(C)NCC(O)COc1ccc(CC(N)=O)cc1` (configuration not stated), the Potency result in test [1] and in test [2] was “inactive” throughout.

Take `C=CC(C)(O)CCCC(C)CCCC(C)CCCC(C)C` (configuration not stated): the Potency result in test [1] and in test [2] was “inactive” throughout.

Turning to `O=C(O)c1ccccc1NCCc1ccccc1`, the Potency entry in test [1] and in test [2] was “inactive” each time.

For `Cc1ccc2nc(N)[nH]c(=O)c2c1Sc1ccncc1`, the Potency entry in test [1] and in test [2] was “inactive” in each case.

`CC(=O)OCCC(C)CC(C)(C)C` (configuration not stated): the Potency result in test [1] and in test [2] was “inactive” in each case.

As to `CCCCC/C=C/CC1CC(=O)OC1=O` (configuration not stated), the Potency result in test [1] and in test [2] was “inactive” in each case.

For the compound `C=C(C)C(=O)OCC[N+](C)(C)C`, the Potency entry in test [1] and in test [2] was “inactive” each time.

For the compound `COC(=O)C(C)O` (configuration not stated), the Potency result in test [1] and in test [2] was “inactive” throughout.

`NC(=O)c1cnccn1`: the Potency result in test [1] and in test [2] was “inactive” throughout.

With `C=CCOC(=O)c1ccccc1C(=O)OCC=C`, the Potency result in test [1] and in test [2] was “inactive” in each case.

As to `CCCCCCCCCCCC(=O)[O][Sn]([CH2]CCC)([CH2]CCC)[O]C(=O)CCCCCCCCCCC`, the Potency entry in test [1] and in test [2] was “inactive” each time.

In the case of `O=C(O)c1cccc(Oc2ccccc2)c1`, the Potency entry in test [1] and in test [2] was “inactive” in each case.

Turning to `CC(=O)c1ccc(OCC(=O)N2CCCCC2)cc1`, the Potency entry in test [1] and in test [2] was “inactive” in each case.

On to `O=C(O)c1cc(=O)c2ccccc2o1`, for which the Potency entry in test [1] and in test [2] was “inactive” throughout.

Take `C=CCOc1ccccc1OCC(O)CNC(C)C` (configuration not stated): the Potency entry in test [1] and in test [2] was “inactive” in each case.

As to `N#CSCSc1nc2ccccc2s1`, the Potency result in test [1] and in test [2] was “inactive” each time.

As to `C=CC(C)C#N` (configuration not stated), the Potency entry in test [1] and in test [2] was “inactive” in each case.

Turning to `Brc1ccccc1-c1ccccc1`, the Potency result in test [1] and in test [2] was “inactive” throughout.

As to `Cn1c(=O)c2[nH]c(Br)nc2n(C)c1=O`, the Potency result in test [1] and in test [2] was “inactive” in each case.

With `CCCCC1CCCCC(=O)O1` (configuration not stated), the Potency result in test [1] and in test [2] was “inactive” throughout.

In the case of `CCOC(=O)C1=NN(c2ccccc2)C(=O)C1`, the Potency result in test [1] and in test [2] was “inactive” in each case.

As to `COc1cc2c(cc1OC)C(=O)CC2`, the Potency entry in test [1] and in test [2] was “inactive” in each case.

On to `C/C=C/C(=O)CCCC`, for which the Potency entry in test [1] and in test [2] was “inactive” each time.

Turning to `NC(=S)NNC(N)=S`, the Potency entry in test [1] and in test [2] was “inactive” each time.

For `Cc1ccc(-c2ccccc2C#N)cc1`, the Potency result in test [1] and in test [2] was “inactive” throughout.

Consider `CC1OCCC1=O` (configuration not stated), for which the Potency result in test [1] and in test [2] was “inactive” in each case.

Regarding `CCN(C)C(=O)Oc1cccc([C@H](C)N(C)C)c1`, the Potency result in test [1] and in test [2] was “inactive” in each case.

For `C=CC(=O)Nc1cc2c(Nc3ccc(F)c(Cl)c3)ncnc2cc1OCCCN1CCOCC1`, the Potency entry in test [1] and in test [2] was “inactive” each time.

Take `Cc1cccc(O)c1N`: the Potency result in test [1] and in test [2] was “inactive” throughout.

Take `C[C@@H](Oc1ccc(CNC(=O)c2cccnc2Oc2ccc3c(c2)OCO3)c(F)c1)C(=O)O`: in test [1], the Potency is 13.7 µM (active). For the same compound, the Potency result in test [2] was “inactive”.

On to `CC1(C)C(=O)NC(=O)N1CO`, for which the Potency entry in test [1] and in test [2] was “inactive” in each case.

Take `CC(C)(C)C(=O)OCOC(=O)[C@@H]1N2C(=O)[C@@H](NC(=O)[C@H](N)c3ccccc3)[C@H]2SC1(C)C`: the Potency entry in test [1] and in test [2] was “inactive” each time.
